Each structure is given as a SMILES string. The source made the active and inactive calls.

A short description of test [1]: binders of probe aFSTL3 on microarray, primary screen, stem cell growth factor project, biochemical, small-molecule microarray, fluorescence 635/667 (AID 1064).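 Note: measures binding of the biotinylated anti-FSTL3 antibody to printed compounds.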 Conditions: higher = more signal.
Test [2] in a line: binders from COS7 lysate, DM2A8 probe, primary screen, torsin A project, cell lysate, small-molecule microarray, fluorescence 635/667 (AID 1065). Particulars: higher = more signal, COS7 lysate expressing mutant human TOR1A.
Test [3] is described as follows: binders of probe aFGF2 on microarray, primary screen, stem cell growth factor project, biochemical, small-molecule microarray, fluorescence 635/667 (AID 1067).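 Note: measures binding of biotinylated aFGF2 protein to printed compounds on slides; z-score merges feature fluorescence and signal-to-noise across triplicate slides.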 Particulars: higher = more signal.
A short description of test [4]: binders of probe aFGF10 on microarray, primary screen, stem cell growth factor project, biochemical, small-molecule microarray, fluorescence 635/667 (AID 1071).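 Note: score merges 667 nm spot intensity and signal to noise from triplicate slides.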 Conditions: higher = more signal.
The target of test [5] is Neurogenic locus notch homolog protein 2 (Homo sapiens) (UniProt Q04721). The test can be described thus: Notch2 binders on small-molecule microarrays, primary screen, biochemical, small-molecule microarray, 635 nm fluorescence, stem cell growth factors (AID 1073). Particulars: Notch2 binding, higher = more signal.
In test [6] the target is Pro-neuregulin-1, membrane-bound isoform (Homo sapiens) (UniProt Q02297). The test can be described thus: NRG1 binders on small-molecule microarrays, primary screen, psychiatric disease protein project, biochemical, small-molecule microarray, fluorescence 635/667 (AID 1075).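 Note: score combines 667 nm spot fluorescence with signal to noise.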 Conditions: NRG1 binding, 635 nm fluorescence, higher = more signal.
The subject of test [7] is Neuregulin-1 EGF-like domain. Nature of the test: binders of neuregulin-1 EGF-like domain, primary screen, biochemical, small-molecule microarray, 635 nm fluorescence (AID 1081).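 Note: binding of the protein to compounds printed on small-molecule microarray slides.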 Particulars: small-molecule microarray binding, higher = more signal.
Test [8] can be described thus: FRG1 promoter luciferase signal modulators, primary screen, FRG1 inhibition for FSHD, cell-based, C2C12 myotubes, firefly/Renilla luciferase, luminescence (AID 1084). Conditions: higher = more signal, called active from +8 up or from −8 down.
Test [9] in a line: binders of probe aFST on microarray, primary screen, stem cell growth factor project, biochemical, small-molecule microarray, fluorescence 635/667 (AID 1086).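 Note: score merges 667 nm fluorescence with signal-to-noise of each printed compound spot.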 Conditions: higher = more signal.
A short description of test [10]: binders of probe aHhip on microarray, primary screen, stem cell growth factor project, biochemical, small-molecule microarray, fluorescence 635/667 (AID 1087).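 Note: score merges spot fluorescence at 667nm with spot signal to noise ratio.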 Particulars: higher = more signal.
Test [11] has as its system PRMT1 (protein arginine N-methyltransferase 1). Nature of the test: PRMT1 binders on small-molecule microarrays, primary screen, biochemical, small-molecule microarray, 635 nm fluorescence (AID 1088).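 Note: binding of Prmt1 protein to compounds spotted on small-molecule microarray slides.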 Conditions: small-molecule microarray binding, higher = more signal.
A short description of test [12]: yeast growth modulation, basal conditions, primary screen, YJM789 clinical isolate, OD600, 24 h (AID 1089).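 Note: growth of clinical yeast isolate S. cerevisiae YJM 789 seeded 1000 cells per well; test concentration not given here.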 Conditions: S. cerevisiae YJM789 growth, higher = more signal, called active from +8 up or from −8 down.
Test [13] in a line: fission yeast growth modulation, primary screen, strain 972, OD600, 24 h, no modulator (AID 1090).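 Note: basal condition with compound alone and no growth modifier present; test concentration not given here.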 Particulars: S. pombe 972 growth, higher = more signal, called active from +8 up or from −8 down.
Test [14] in a line: S. cerevisiae growth modulation with rapamycin, primary screen, strain BY4716, OD600, 96 h (AID 1091). Note: test concentration not given here. Particulars: higher = more signal, called active from +8 up or from −8 down.
Test [15] concerns the target Torsin-1A-interacting protein 2 (Homo sapiens) (UniProt Q8NFQ8). Nature of the test: LULL1 binders on small-molecule microarray, primary screen, cell lysate, human LULL1 lysate, 635/667 nm fluorescence (AID 1092).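 Note: probe is lysate of COS7 cells overexpressing human LULL1; score merges per-feature 667 nm fluorescence with signal-to-noise.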 Particulars: hLULL1 lysate binding, 635 nm fluorescence, higher = more signal.
The nature of test [16]: E. coli growth modulation, two-sided OD650, primary screen, E. coli filamentation project, strain DRC41, 24 h (AID 1093).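 Note: MC1000 strain lacking acrAB efflux and sulA so SOS filamentation is blocked; test concentration not given here.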 Particulars: OD650, 24 h, higher = more signal, called active from +8 up or from −8 down.
Test [17] can be described thus: small-molecule microarray binders of probe aLefty2, primary screen, biochemical, biotinylated probe, 635/667 nm fluorescence (AID 1094).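 Note: score merges spot fluorescence near 667 nm with spot signal-to-noise ratio.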 Particulars: higher = more signal.
In test [18] the test system is Noggin (protein binding on small-molecule microarray). The test can be described thus: Noggin binders on small-molecule microarray, primary screen, biochemical, 635/667 nm fluorescence (AID 1095).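 Note: score merges 667 nm feature fluorescence with signal to noise over triplicate slides.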 Particulars: 635 nm fluorescence, higher = more signal.
In test [19] the target is Neurogenic locus notch homolog protein 3 (Homo sapiens) (UniProt Q9UM47). The test can be described thus: NOTCH3 binders on small-molecule microarray, primary screen, biochemical, 635/667 nm fluorescence (AID 1096). Particulars: NOTCH3 binding, 635 nm fluorescence, higher = more signal.
A short description of test [20]: small-molecule microarray binders of probe aEGFR, primary screen, biochemical, biotinylated probe, 635/667 nm fluorescence (AID 1097).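 Note: probe is a biotinylated anti-EGFR antibody binding compounds printed on slides; score combines fluorescence near 667 nm and signal to noise of each spot.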 Conditions: higher = more signal.

Neurogenic locus notch homolog protein 3 (Homo sapiens), sequence (Q9UM47 whole entry, looked up): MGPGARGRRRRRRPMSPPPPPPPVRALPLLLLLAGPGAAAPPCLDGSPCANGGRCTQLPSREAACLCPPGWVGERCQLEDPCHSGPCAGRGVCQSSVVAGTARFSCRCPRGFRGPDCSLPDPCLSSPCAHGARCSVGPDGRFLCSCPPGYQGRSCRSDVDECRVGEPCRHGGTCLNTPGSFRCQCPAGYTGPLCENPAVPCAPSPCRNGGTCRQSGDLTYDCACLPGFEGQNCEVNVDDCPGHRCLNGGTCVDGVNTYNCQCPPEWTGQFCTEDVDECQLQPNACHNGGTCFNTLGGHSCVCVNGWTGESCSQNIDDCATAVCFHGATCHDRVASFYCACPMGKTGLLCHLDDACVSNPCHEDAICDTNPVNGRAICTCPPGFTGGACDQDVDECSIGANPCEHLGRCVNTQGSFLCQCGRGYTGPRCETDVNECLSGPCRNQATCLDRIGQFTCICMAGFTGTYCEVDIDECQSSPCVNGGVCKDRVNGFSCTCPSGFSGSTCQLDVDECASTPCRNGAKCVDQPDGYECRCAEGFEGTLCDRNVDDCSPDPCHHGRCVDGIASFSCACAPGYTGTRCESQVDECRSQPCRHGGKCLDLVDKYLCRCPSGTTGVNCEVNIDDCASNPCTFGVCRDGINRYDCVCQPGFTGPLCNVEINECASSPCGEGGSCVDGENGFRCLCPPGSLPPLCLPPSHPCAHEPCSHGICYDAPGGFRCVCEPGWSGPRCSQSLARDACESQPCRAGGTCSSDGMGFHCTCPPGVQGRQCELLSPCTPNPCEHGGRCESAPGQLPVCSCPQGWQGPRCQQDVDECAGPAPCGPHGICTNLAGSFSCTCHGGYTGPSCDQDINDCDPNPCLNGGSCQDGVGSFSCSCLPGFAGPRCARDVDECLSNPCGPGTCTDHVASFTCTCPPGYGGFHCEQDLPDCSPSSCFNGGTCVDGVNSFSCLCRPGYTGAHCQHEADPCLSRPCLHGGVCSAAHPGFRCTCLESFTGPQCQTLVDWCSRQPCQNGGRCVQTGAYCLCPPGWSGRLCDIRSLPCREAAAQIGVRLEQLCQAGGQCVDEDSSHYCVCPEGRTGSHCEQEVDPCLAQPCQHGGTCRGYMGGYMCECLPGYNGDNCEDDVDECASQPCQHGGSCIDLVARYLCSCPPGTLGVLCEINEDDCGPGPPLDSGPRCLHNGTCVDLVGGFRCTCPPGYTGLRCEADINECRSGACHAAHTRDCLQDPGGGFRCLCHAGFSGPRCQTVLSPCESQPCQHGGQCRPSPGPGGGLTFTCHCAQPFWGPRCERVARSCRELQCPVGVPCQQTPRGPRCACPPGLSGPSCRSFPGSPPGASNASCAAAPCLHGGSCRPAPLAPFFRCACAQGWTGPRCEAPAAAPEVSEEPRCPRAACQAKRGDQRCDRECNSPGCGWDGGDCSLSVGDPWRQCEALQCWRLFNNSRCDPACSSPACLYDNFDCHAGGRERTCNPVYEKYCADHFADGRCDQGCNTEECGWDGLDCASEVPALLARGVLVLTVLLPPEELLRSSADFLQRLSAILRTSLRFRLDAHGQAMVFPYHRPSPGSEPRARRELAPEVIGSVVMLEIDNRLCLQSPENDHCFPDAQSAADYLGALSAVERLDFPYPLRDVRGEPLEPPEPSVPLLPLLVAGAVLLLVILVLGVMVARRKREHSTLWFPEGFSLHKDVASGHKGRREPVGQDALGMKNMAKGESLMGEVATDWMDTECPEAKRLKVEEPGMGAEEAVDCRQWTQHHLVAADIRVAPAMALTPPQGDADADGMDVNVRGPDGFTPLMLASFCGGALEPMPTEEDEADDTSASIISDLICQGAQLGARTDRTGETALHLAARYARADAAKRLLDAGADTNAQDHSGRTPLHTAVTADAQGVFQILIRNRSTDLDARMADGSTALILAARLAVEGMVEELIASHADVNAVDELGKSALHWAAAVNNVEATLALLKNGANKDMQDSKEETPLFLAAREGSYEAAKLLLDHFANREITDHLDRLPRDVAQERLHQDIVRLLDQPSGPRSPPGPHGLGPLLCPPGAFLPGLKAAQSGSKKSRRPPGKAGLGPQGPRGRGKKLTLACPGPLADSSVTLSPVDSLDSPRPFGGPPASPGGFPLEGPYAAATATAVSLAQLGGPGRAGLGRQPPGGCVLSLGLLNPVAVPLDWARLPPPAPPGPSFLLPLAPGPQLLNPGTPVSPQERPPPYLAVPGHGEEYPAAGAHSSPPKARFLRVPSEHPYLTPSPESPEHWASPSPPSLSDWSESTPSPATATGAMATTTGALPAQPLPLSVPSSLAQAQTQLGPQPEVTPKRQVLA
Neurogenic locus notch homolog protein 2 (Homo sapiens), sequence (Q04721 whole entry, looked up, canonical isoform): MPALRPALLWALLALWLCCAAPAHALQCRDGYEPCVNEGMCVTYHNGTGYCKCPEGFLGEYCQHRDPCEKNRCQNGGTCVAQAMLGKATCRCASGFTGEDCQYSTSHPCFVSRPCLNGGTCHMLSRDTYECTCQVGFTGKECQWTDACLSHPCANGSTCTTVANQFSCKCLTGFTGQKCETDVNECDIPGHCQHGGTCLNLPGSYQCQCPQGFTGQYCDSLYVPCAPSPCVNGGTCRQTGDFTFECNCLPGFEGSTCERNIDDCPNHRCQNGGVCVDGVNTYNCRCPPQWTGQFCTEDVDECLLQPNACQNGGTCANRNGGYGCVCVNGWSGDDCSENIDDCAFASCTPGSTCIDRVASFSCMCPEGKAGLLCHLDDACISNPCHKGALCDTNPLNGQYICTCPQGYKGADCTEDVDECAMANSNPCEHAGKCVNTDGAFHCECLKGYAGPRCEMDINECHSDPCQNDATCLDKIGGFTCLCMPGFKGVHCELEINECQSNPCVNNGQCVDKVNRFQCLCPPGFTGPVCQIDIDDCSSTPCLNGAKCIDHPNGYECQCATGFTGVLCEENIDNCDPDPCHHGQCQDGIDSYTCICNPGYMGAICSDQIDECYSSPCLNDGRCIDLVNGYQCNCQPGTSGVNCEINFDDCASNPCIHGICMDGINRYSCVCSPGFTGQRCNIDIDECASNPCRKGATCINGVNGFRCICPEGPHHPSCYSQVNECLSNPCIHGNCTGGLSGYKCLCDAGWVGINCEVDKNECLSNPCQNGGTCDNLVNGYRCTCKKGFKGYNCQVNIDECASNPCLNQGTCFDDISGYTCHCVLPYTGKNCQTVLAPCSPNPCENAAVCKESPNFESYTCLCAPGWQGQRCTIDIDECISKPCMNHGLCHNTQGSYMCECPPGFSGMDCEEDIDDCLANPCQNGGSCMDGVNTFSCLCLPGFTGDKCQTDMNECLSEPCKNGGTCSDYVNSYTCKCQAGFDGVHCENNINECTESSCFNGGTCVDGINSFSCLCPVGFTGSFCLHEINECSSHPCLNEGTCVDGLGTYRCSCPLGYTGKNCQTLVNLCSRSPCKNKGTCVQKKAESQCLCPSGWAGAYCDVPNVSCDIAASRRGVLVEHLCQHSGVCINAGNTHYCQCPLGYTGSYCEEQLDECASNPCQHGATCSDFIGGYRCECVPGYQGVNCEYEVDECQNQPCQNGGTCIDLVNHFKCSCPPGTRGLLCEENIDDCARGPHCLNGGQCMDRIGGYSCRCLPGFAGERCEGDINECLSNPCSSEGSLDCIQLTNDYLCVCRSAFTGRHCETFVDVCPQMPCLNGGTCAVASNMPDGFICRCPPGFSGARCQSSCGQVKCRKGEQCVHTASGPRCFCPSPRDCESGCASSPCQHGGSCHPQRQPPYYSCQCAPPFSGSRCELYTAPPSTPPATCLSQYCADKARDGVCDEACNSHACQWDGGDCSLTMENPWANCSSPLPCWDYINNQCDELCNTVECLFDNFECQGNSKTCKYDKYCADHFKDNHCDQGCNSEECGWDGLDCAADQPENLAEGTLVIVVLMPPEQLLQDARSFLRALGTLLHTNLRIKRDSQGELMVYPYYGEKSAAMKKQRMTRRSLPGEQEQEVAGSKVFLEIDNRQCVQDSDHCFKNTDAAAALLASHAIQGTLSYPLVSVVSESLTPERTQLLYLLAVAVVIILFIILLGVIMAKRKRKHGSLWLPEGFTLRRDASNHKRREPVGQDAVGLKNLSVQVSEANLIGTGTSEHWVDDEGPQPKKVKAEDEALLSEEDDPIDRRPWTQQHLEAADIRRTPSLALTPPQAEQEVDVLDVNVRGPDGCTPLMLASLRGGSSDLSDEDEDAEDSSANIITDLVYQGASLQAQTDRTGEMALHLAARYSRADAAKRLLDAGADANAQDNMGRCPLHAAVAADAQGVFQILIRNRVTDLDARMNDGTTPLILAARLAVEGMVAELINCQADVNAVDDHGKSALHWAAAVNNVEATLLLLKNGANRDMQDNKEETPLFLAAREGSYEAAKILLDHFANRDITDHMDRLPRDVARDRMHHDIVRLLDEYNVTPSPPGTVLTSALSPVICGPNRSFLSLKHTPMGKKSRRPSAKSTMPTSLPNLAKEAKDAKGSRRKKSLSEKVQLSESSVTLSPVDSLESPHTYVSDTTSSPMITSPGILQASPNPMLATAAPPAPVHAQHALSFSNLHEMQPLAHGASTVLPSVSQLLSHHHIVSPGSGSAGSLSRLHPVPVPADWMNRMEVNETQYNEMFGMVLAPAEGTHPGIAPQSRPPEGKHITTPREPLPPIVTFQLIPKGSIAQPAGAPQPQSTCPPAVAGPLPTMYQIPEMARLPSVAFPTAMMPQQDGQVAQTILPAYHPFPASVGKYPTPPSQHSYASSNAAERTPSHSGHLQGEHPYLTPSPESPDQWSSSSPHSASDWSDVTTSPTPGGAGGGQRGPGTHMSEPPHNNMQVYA

For `CCOC(=O)[C@H](Cc1ccccc1)NC(=O)CCC1CC(OC(=O)NCc2ccc3c(c2)OCO3)CC2(CCCC(COC(=O)NCCOC)O2)O1` (stereo not given in full), the composite z-score in test [1] was -0.444; in test [2] it was 1.85; in test [3], -0.0533; in test [4], 0.688; in [5], 0.994; in test [6], 0.63. For the same compound, the composite z-score in test [7] was 0.773; in [9] it was 0.412; in test [10], 0.524; in [11], 1.56; in test [15], 2.34; in [17], -0.166. Further, the composite z-score was found to be 0.884 in [18], 1.05 in test [19] and 0.0059 in [20]. Moreover, the z-score in test [8] is 1.75 (inactive); in test [12], -0.439 (inactive); in test [13], -0.25 (inactive); in [14], -0.364 (inactive); in test [16], -0.141 (inactive).

For the compound `C#CCCCON=C1[C@H]2CCn3c(=O)n([C@@H](CC)c4ccccc4)c(=O)n3[C@H]2[C@H](O)[C@@H]2O[C@H]12`, the composite z-score was -0.409 in test [1]; 0.152 in test [2]; 0.0047 in [3]; 0.353 in [4]; 0.148 in test [5]; 0.24 in [6]. Also, the composite z-score was 0.322 in test [7]; -0.0356 in test [9]; -0.261 in test [10]; -0.142 in test [11]; 0.883 in test [15]; -0.114 in test [17]. The composite z-score is 1.05 in [18], 0.226 in [19] and -0.042 in test [20]. In addition, the z-score in test [8] is 0.456 (inactive); in test [12], -0.455 (inactive); in [13], -1.1 (inactive); in test [14], -0.533 (inactive); in [16] it was -0.647 (inactive).

In the case of `CCOC(=O)CCN1C(=O)[C@H]2[C@@H]3C(=CC[C@H]2C1=O)C(=O)[C@H]1O[C@H]1[C@H]3O`, the composite z-score in test [1] is -0.128; in [2], -0.42; in test [3] it was -0.137; in test [4] it was -0.199; in test [5], -0.582; in test [6], -0.426. The composite z-score in [7] was 0.503; in [9], -0.481; in [10] it was -0.137; in [11], -0.571; in [15], -0.0261; in test [17] it was -0.27. The results for the composite z-score in [18], in [19] and in [20] were -0.861, -1.75 and -0.122, respectively. The z-score in [8] is -2.91 (inactive); in test [12], 0.151 (inactive); in [13], 0.0483 (inactive); in [14], -0.384 (inactive); in [16], -0.518 (inactive).

As for `CC(=O)OC[C@H]1O[C@@H](ON=C2[C@H]3CCn4c(=O)n(-c5ccccc5)c(=O)n4[C@H]3[C@H](O)[C@@H]3O[C@H]23)[C@H](OC(C)=O)[C@@H](OC(C)=O)[C@@H]1OC(C)=O`, the composite z-score in [1] is -0.512; in test [2], 0.617; in test [3] it was -0.0787; in test [4], 0.582; in test [5] it was 0.396; in test [6], 0.471. For the same compound, the composite z-score was 0.711 in test [7]; 0.259 in test [9]; -0.0024 in [10]; 1.02 in test [11]; 1.37 in test [15]; -0.0409 in test [17]. Also, the composite z-score is 0.349 in test [18], 0.785 in [19] and -0.0485 in test [20]. The z-score in test [8] was 0.295 (inactive); in test [12], -0.436 (inactive); in [13], -0.598 (inactive); in [14], 0.083 (inactive); in [16] it was 0.0967 (inactive).

For `CO[C@H]1COC(=O)CC=C[C@H](C)[C@H](OC)COC(=O)[C@@H](C)NC(=O)CC=C[C@@H]1C`, the composite z-score is -0.57 in test [1]; 2.19 in test [2]; -0.246 in test [3]; -0.225 in test [4]; -0.755 in test [5]; -0.468 in test [6]. Besides, the composite z-score is 0.659 in test [7]; -0.39 in test [9]; 0.172 in [10]; 1.56 in test [11]; 0.525 in [15]; -0.0122 in [17]. Further, the composite z-score was 1.61 in [18], 0.346 in [19] and -0.0313 in test [20]. Besides, the z-score in [8] was 0.484 (inactive); in test [12], -1.77 (inactive); in [13], -0.391 (inactive); in test [14], -0.735 (inactive); in test [16], -0.159 (inactive).

Source of the values: PubChem BioAssay.
